Data as given in PubChem BioAssay (EPA / NIEHS).
Activity calls are given as the source filed them. Rule for the calls: active = hit-call score of the fitted dose curve at least 0.9, where 1 is the maximum; inactive = score below 0.9.

Read-out: Interleukin-8 (IL8), CXCL8 (gene 3576)
Test: BSK_hDFCGF_IL8: BioMAP Diversity Plus: hDFCGF Assay for Interleukin-8 (IL8) Biomarker Activity (AID 2283058)
Conditions: primary human foreskin fibroblasts; actives raise or lower the signal
Summary of the method: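 ELISA read-out of IL-8 from primary human foreskin fibroblast cultures taken 24 h after dosing; values are bidirectional fits relative to DMSO vehicle.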

| SMILES | outcome |
| --- | --- |
| CCCCCCC(O)CCCCCCCCCCC(=O)OC (configuration not stated) | inactive |
| CCC(C)=NO | inactive |
| Cc1cc(-n2nc3ccc(Cl)cc3n2)c(O)c(C(C)(C)C)c1 | inactive |
| Oc1cccc2ccccc12 | inactive |
| CN(C)c1ccc(C(c2ccccc2)c2ccc(N(C)C)cc2)cc1 | inactive |
| CC[N+](CC)(CC(=O)Nc1c(C)cccc1C)Cc1ccccc1 (tested in a mixture with another compound) | inactive |

Read-out: not listed separately
Test: BSK_hDFCGF_Proliferation: Cell Proliferation Assessment in the BioMAP Diversity Plus: hDFCGF Assay (AID 2283059);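 note: curves fitted for both rise and fall of signal versus DMSO baseline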
Conditions: primary human foreskin fibroblasts
Summary of the method: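 Primary human foreskin fibroblasts, sub-confluent; […]; 10% TCA fix, 0.1% SRB stain, A560 total protein. Gain/loss fitted bidirectionally vs DMSO control.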

| SMILES | AC50 | outcome |
| --- | --- | --- |
| CCCCCCC(O)CCCCCCCCCCC(=O)OC (configuration not stated) | 4.09 µM (active) | – |
| CCC(C)=NO | – | inactive |
| Cc1cc(-n2nc3ccc(Cl)cc3n2)c(O)c(C(C)(C)C)c1 | – | inactive |
| Oc1cccc2ccccc12 | 13.3 µM (active) | – |
| CN(C)c1ccc(C(c2ccccc2)c2ccc(N(C)C)cc2)cc1 | 3.87 µM (active) | – |
| CC[N+](CC)(CC(=O)Nc1c(C)cccc1C)Cc1ccccc1 (tested in a mixture with another compound) | – | inactive |
